According to PubChem BioAssay (NCATS):
Inconclusive results are not listed. Activity calls are given as the source filed them. The call rests on the fitted dose curve; in most records, active means well fitted inhibition curve with a large enough effect; inconclusive means small, poorly fitted or top-dose-only effect; inactive means flat fitted curve, though single readings scatter.

Key:
Experiment in all cases: qHTS profiling for inhibitors of Plasmodium falciparum proliferation (AID 504749); further: nearly all actives have a fitted effect of over 60% in size
Details in all cases: P. falciparum in erythrocytes, SYBR Green DNA, 72 h; series mostly up to 28.7 µM
AA1029 = system: AA1029
Outline: (§1)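 SYBR Green fluorescence of parasite DNA, read after lysis and overnight dark incubation, measured growth over 72 h in erythrocyte culture at 0.3% parasitemia and 2.5% hematocrit. Data normalised to DMSO and 0.29 uM artemisinin, with plate-drift correction.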

C2A = system: C2A
Outline: as §1

CP211 = system: CP211
Outline: as §1

CP215 = system: CP215
Outline: as §1

CP217 = system: CP217
Outline: as §1

CP250 = system: CP250
Outline: as §1

CP252 = system: CP252
Outline: as §1

CP256 = system: CP256
Outline: as §1

CP269 = system: CP269
Outline: as §1

CP325 = system: CP325
Outline: as §1

CP329 = system: CP329
Outline: as §1

DIV14 = system: DIV14
Outline: as §1

DIV17 = system: DIV17
Outline: as §1

FAB9 = system: FAB9
Outline: as §1

N140 = system: N140
Outline: as §1

P93_24 = system: P93_24
Outline: as §1

PAD = system: PAD
Outline: as §1

PC15 = system: PC15
Outline: as §1

SC27B = system: SC27B
Outline: as §1

TAB165 = system: TAB165
Outline: as §1

Measured: Potency

Oc1ccc(/C=C\c2cc(O)cc(O)c2)cc1
inactive: AA1029 | C2A | CP211 | CP215 | CP217 | CP250 | CP252 | CP256 | CP269 | CP325 | CP329 | DIV14 | DIV17 | FAB9 | N140 | P93_24 | PAD | PC15 | SC27B | TAB165
